Measured values taken from PubChem BioAssay AID1508600 (Functional Genomics Laboratory (NCATS/FGL), 2020).
About 3,700 (7%) of roughly 53,000 sequences were called active. This is one part of a sample in which actives are shown more often than they occur.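 Rule for the calls: active = gene knockdowns whose robust z-score for IL-1 alpha signal is at least 2 or at most -2, so actives lie on both sides; inactive = the rest.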

Experiment: Components of the Cytosolic LPS Sensing Pathway: Gene Identification via Genome-wide siRNA Screen;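 note: robust z of the log signal after scaling to non-targeting control siRNA wells of the plate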
Details: RAW264.7 macrophages, IL-1a HTRF, actives lie on both sides, screened at 100 nM (by protocol), cells primed 5 h with Pam3CSK4 first
In short: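 Using IL-1a HTRF as read-out, the screen measured release from RAW264.7 cells after 48h siRNA knockdown (100 nM), 5 h Pam3CSK4 priming and 24 h cytosolic LipidA. Values were expressed relative to negative-control wells as robust z-scores.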

Sequence | z-score
GGUUUGUUUUCAGAUGAAGTT against Washc2 | 0.155 (inactive)
GGAGACUCCAUACCAGUGUTT against Zfp329 | 1.78 (inactive)
GGCUGAUGAUACUUAAACATT against Vmn1r83 | -1.26 (inactive)
GCUCAACUUCUGAAUUAUATT against Enpep | 2.64 (active)
GGUCAUAGCACCAUGUUCUTT against Gata5 | 0.831 (inactive)
CGAAAGCACACACGUAGAATT against Erdr1 | 0.391 (inactive)
GGUCCUCCAGUUAAUGUCATT against Glra3 | -0.916 (inactive)
GGACUGUGACAUAUUCUUUTT against Zfp54 | 2.74 (active)
GGAUGUGAUUGAUAUUGAATT against Cul7 | 1.63 (inactive)
GGAAUUAUAGGACUUGUUCTT against Serinc1 | 0.256 (inactive)
GCACUGAAGCCUAGCUGUUTT against BC051142 | 1.41 (inactive)
GGACCAGAGUAACUUGAAUTT against Zfp128 | -0.66 (inactive)
GGUCUUUCUUCGAGGAGUCTT against Ccdc33 | -1.03 (inactive)
GCAGCUCCUUUAUACCCACTT against Mxra7 | -1.25 (inactive)
GGUCGACAGACUCUUGCAUTT against Mylk3 | -0.982 (inactive)
CUAGAUGCACAGAAUAGCATT against Prm1 | -1.83 (inactive)
GGAUGAUCAUUCUAGCUGUTT against Hormad1 | 0.836 (inactive)
GGGCUCCUUUUUUUUUUUUTT against Frat1 | -2.55 (active)
GGCCACUUGAGAACAUUCGTT against Nop10 | 0.331 (inactive)
CGGGCAGCUAGAUUUCCAATT against S100a11 | 2.86 (active)
GGGCUAAUGAGAUAGGUUUTT against Slc19a2 | 2.18 (active)
GGAGAGAAGAUCAUUUCAATT against Ncam2 | 2.38 (active)
GCUUGACCUUUUUACUCCUTT against Siglece | 0.262 (inactive)
GGUCUUUGAAUGGAACAAUTT against Aldh7a1 | -1.04 (inactive)
GGAAUUUGAGAUUGAAUGUTT against Katnbl1 | 0.478 (inactive)
GGGAUUCACUCUUCUUUAGTT against Sebox | 1.97 (inactive)
GCACUUCUACCGGAAAGUUTT against Mad2l1bp | -0.761 (inactive)
CCACCUCAAGUCAAAGACUTT against Cggbp1 | -0.445 (inactive)
CCAGGUGUACCUUACGUUGTT against Eif4ebp2 | 1.05 (inactive)
CCAGAUUGUGUUCACGAUGTT against Rasgrf2 | 0.888 (inactive)
